The whole screen tested about 220,000 compounds, of which about 2,400 (1.1%) were called active. This excerpt belongs to a sample that is enriched for actives. Unmarked numbers belong to inactive results.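 The calls were made as follows: active = inhibition above a per-campaign cutoff, the mean inhibition of all tested compounds plus 3 SD (cut at about 27% in these data); inactive = the rest.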
assay: growth loss in parental Ba/F3 cells – cell-based, murine pro-B, CellTiter-Glo luminescence, counter-screen for JAK2V617F inhibitor project (AID 1486); conditions: Ba/F3 parental viability, CellTiter-Glo ATP luminescence; at 5.6 µM; hits give high values;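 also: 0% = DMSO wells and 100% = JAK Inhibitor I control wells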

Row | Structure (SMILES) | inhibition
1 | C[n+]1ccc(/C=C/c2c[nH]c3ccccc23)cc1 | 75.7% (active)
2 | COCc1cc(=O)oc2cc(NS(=O)(=O)c3ccc(C)cc3)ccc12 | -1.36%
3 | Cc1ccc2c(c1)C(O)(CC(=O)c1cccc(-n3cccc3)c1)C(=O)N2 (stereo not given) | 9.56%
4 | O=C(CNCc1cccs1)Nc1cc(S(=O)(=O)N2CCCC2)ccc1Cl | -6.85%
5 | CC(C)Nc1nnc(SCC(=O)/C=C2\N(C)c3ccccc3C2(C)C)s1 | 0.74%
6 | Nc1nonc1-n1nnc(C(=O)N/N=C/c2cc(Br)ccc2O)c1CSC1=NCCS1 | 4.7%
7 | Nc1ccc(Oc2ccc(Cl)cc2)cc1 | 9.91%
8 | Cc1ccc(F)cc1NC(=O)Cc1nn(C)c(=O)c2ccccc12 | 37.3% (active)
9 | CCCOc1ccccc1C1CC(=O)Nc2cc3c(cc21)OCO3 (stereo not given) | 71.8% (active)
10 | CCN(CC)CCNCc1ccc(OCc2ccc(Cl)nc2)c(OC)c1 | 2.52%
11 | CN(C)S(=O)(=O)c1ccc(C(=O)NCC(C)(C)N2CCOCC2)cc1 | 0.19%
12 | O=C(/C=C/c1ccc(Cl)c([N+](=O)[O-])c1)c1ccc(O)cc1 | 2.68%
13 | Oc1c(C(c2ccccn2)N2CCOCC2)ccc2cccnc12 (stereo not given) | 2.22%
14 | CN(C)/C(CN1CCCCC1)=C1\N=C(c2ccccc2)OC1=O | 7.38%
15 | CC1CCCCN1S(=O)(=O)c1ccc(C(=O)Nc2nnc(-c3cccs3)o2)cc1 (stereo not given) | 34.1% (active)
16 | COc1cc(/C=C2/C(=O)ON=C2C)ccc1OCc1cccc(F)c1 | 59.9% (active)
17 | COc1ccc(C(=O)NC(=S)Nc2ccc(N3CCCC3)cc2)cc1OC | 3.89%
18 | COc1cc(/C=C2/C(=O)ON=C2C)ccc1OCc1ccccc1F | 5.96%
19 | CCOC(=O)C1CCN(C(=O)/C=C/c2cc(OC)c(OC)c(OC)c2)CC1 | 2%
20 | CN(Cc1ccccc1)Cc1ccccc1F | 10.4%
21 | CC1(C)C=C2[C@H]3CC[C@@H]4[C@@]5(C)CCC(=O)C(C)(C)[C@@H]5CC[C@@]4(C)[C@]3(C)CC[C@@]2(C(=O)O)CC1 | 4.85%
22 | C/C(CC(=O)NC(C)c1ccccc1)=N\NC(N)=S (stereo not given) | -3.5%

Row | Structure (SMILES) | inhibition
23 | CCc1cccc(CC)c1NC(=S)NCc1ccc2[nH]c(C)cc2c1 | 8.67%
24 | CCOC(=O)C1=C(N)N2C(=O)C(C)SC2=C(C(=O)OCC)C1c1cc(OC)c(OC)c(OC)c1 (stereo not given) | 66% (active)
25 | COc1cc2c(cc1/C=C1/NC(=O)N(c3ccccc3)C1=O)OCO2 | 10.5%
26 | COc1ccc(Br)cc1CN(C)CC(=O)Nc1cc([N+](=O)[O-])ccc1OC | -2.62%
27 | Cc1ccc(/C=N/NC(=S)Nc2cccc(S(=O)(=O)N(C)C)c2)o1 | 2.16%
28 | CCCCCCCCn1c2c(c(=N)c3c1CCC3)CCCC2 | 88.4% (active)
29 | CCNc1nc(-c2cc3ccccc3o2)cs1 | 3.67%
30 | Cc1cc(C)n(-c2nc(C(F)(F)F)nc3ccccc23)n1 | 7.14%
31 | CCN1CCN(CCNC(=O)c2ccc(/C=C3/Sc4ccccc4N(Cc4cccc(C)c4)C3=O)cc2)CC1 | 13.1%
32 | CN1/C(=C\C(=O)c2cccnc2Cl)C(C)(C)c2ccccc21 | 5.33%
33 | Cc1cc(C)cc(OCC(=O)NNC(=O)CCN2C(=O)c3ccccc3C2=O)c1 | 5.47%
34 | N#C/C(=C\c1ccc(N2CCOCC2)o1)C(=O)N1CCOCC1 | 4.08%
35 | COc1ccccc1Nc1nc(N)nc(CN(C)C2CCCCC2)n1 | 0.48%
36 | Cc1ccc(N/N=C2\COC(C)(C)CC2=O)cc1 | -2.17%
37 | CCCCCc1ccc(-c2ccc(C(=O)O)cc2)nc1 | 6.06%
38 | O=C(CCCn1c(SCC(=O)c2ccc(F)cc2)nc2ccccc2c1=O)NCc1ccco1 | 4.54%
39 | Cn1c(=O)c2c(nc(N/N=C/c3cccs3)n2Cc2ccc(Br)cc2)n(C)c1=O | 2.68%
40 | Cc1ccc(S(=O)(=O)Nc2ccc3ncccc3c2)cc1 | 37.5% (active)
41 | COc1ccc(C(=O)Nc2nc(-c3ccc(OC)cc3)c(-c3ccc([N+](=O)[O-])cc3)s2)cc1 | 61.3% (active)
42 | Cc1cc(OCCCC(=O)NCCN2C(=O)S/C(=C\c3cccnc3)C2=O)ccc1Cl | 6.03%
43 | O=c1cc(-c2ccccc2)[nH]c2cc(F)ccc12 | 72.4% (active)
44 | CCN(CC)CCn1c(N)c(S(=O)(=O)c2ccccc2)c2nc3ccccc3nc21 | 5.27%

Row | Structure (SMILES) | inhibition
45 | COCCCNC(=O)Cn1cc(/C=C(\C#N)C(=O)N2CCN(c3ccccc3)CC2)c2ccccc21 | 2.71%
46 | COc1ccc(NS(=O)(=O)c2ccc(Oc3c(C#N)cccc3C#N)cc2)cc1 | 42% (active)
47 | COc1cccc(OC)c1C(=O)Nc1ccc(N2CCCCC2)cc1 | 9.75%
48 | O=c1c2ccccc2nc2n1C(CSc1ccc(F)cc1)CN2 (stereo not given) | 3.79%
49 | Cc1ccc(/C=N/NC(=O)CN2CCN(Cc3ccccc3)CC2)s1 | 0.65%
50 | CCn1c2ccccc2c2cc(NC(=O)Nc3ccc([N+](=O)[O-])cc3C)ccc21 | -1.24%
51 | Cc1ccc(-c2cc(=O)c3ccc(Cl)cc3[nH]2)cc1 | -0.93%
52 | CC1CCCCN1S(=O)(=O)c1ccc(S(=O)(=O)N(CC(=O)Nc2ccccc2)Cc2cccs2)cc1 (stereo not given) | 1.87%
53 | COc1ccc(-c2csc(NC3OC(=O)c4ccccc43)n2)cc1 (stereo not given) | -1.11%
54 | CC(=O)c1cc(-c2ccccc2)n(CCC(=O)NC2CCCCCC2)c1C | 1.01%
55 | COc1ccc(Cn2c(-c3ccc(Cl)cc3)c[n+]3ccccc23)cc1 | 76.4% (active)
56 | Cc1ccc(/C=C/C(=O)O)cc1S(=O)(=O)N1CCC(Cc2ccccc2)CC1 | -3.54%
57 | CC(C)CCN1CCN(Cc2cn[nH]c2C2CCCCC2)CC1CCO (stereo not given) | 5.24%
58 | Cc1cccc(NC(=S)N2CCCC(c3nc4ccccc4[nH]3)C2)c1 (stereo not given) | 5.36%
59 | C/C(=N\NC(=O)c1cccnc1)c1ccc(-n2ccnc2)cc1 | -0.08%
60 | COc1ccc(NS(=O)(=O)c2ccc(NC(C)=O)cc2)cc1OC | 36.4% (active)
61 | COc1ccc(C(=O)Nc2ccc(F)cc2F)cc1 | -0.96%
62 | Cc1ccc(S(=O)(=O)CC(=O)Nc2c(C)n(C)n(-c3ccccc3)c2=O)cc1 | 7.55%
63 | Cc1ccc(OC(=O)c2c(C)nn(-c3ccccc3)c2C)cc1 | -2.11%
64 | COc1ccccc1C(=O)Nc1nc2nc(-c3ccccc3)cc(=O)n2[nH]1 | 2.81%
65 | Cc1ccc(-c2cc(=O)c3ccc(F)cc3[nH]2)cc1 | 0.37%

— PubChem BioAssay AID1486 (The Scripps Research Institute Molecular Screening Center, 2009)
